About 79,000 compounds went through this panel and 15% of them were active in at least one assay; those are over-represented in the sample as a whole. Calls of active or inactive are those of the source. Cut-off read from the data, not from the text of the source: active = growth inhibition above about 70%; inactive = the rest.
Assay: NCI Yeast Anticancer Drug Screen. Data for the wt2 strain (AID 169);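 note: 0% = growth of vehicle-treated yeast cultures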
Conditions: S. cerevisiae wt2 strain growth inhibition, stronger effect = higher value
Procedure: Growth inhibition of yeast strains with defined genetic alterations is measured as a screen for potential anti-cancer activity. Selected strains with alterations in DNA damage repair or cell cycle control were exposed to compounds and growth inhibition was measured relative to vehicle treated controls. The strain used in this assay is wt2

Measured: growth inhibition

CC(C)C(C)/C=C\C(C)C1CCC2C3=CC=C4CC(O)CCC4(C)C3CCC21C (stereo not given)
inactive: at 1.2 µM 0% | at 3.7 µM 1% | at 11.0 µM 1% | at 33.0 µM 1% | at 100.0 µM 14%

O=[N+]([O-])/C=C/c1cc(Cl)c(/C=C/[N+](=O)[O-])cc1Cl
active: at 33.0 µM 91%
inactive: at 1.2 µM 8% | at 3.7 µM 34% | at 11.0 µM 68% | at 100.0 µM 69%

COc1cc([C@@H]2c3cc4c(cc3[C@H](OC3OC5COC(C(C)C)OC5C(O)C3O)C3COC(=O)[C@@H]32)OCO4)cc(OC)c1O (stereo not given in full)
inactive: at 1.2 µM -58% | at 3.7 µM -40% | at 11.0 µM -45% | at 33.0 µM -19%
active: at 100.0 µM 83%

Nc1ccc2c(c1)C(=O)c1ccc(F)cc1-2
inactive: at 1.2 µM 1% | at 3.7 µM 3% | at 11.0 µM 7% | at 33.0 µM 11% | at 100.0 µM 12%

CN(C)c1ccc2c(SCC(=O)OCC(=O)[C@@]3(O)CC[C@H]4[C@@H]5CCC6=CC(=O)C=C[C@]6(C)[C@H]5C(=O)C[C@@]43C)c3ccc(N(C)C)cc3nc2c1
active: at 100.0 µM 83%
inactive: at 1.2 µM -89% | at 3.7 µM -74% | at 11.0 µM -15% | at 33.0 µM 67%

O=C(CSC(=S)N1CCCCC1)Nc1nc2c(s1)CCCC2
active: at 100.0 µM 88%
inactive: at 1.2 µM -7% | at 3.7 µM -3% | at 11.0 µM -2% | at 33.0 µM 22%

CCCCCCCCCCCCNC(C)=O
inactive: at 1.2 µM -2% | at 3.7 µM -1% | at 11.0 µM -3% | at 33.0 µM -7% | at 100.0 µM 24%

C[C@]12CC[C@H](O)CC1=CC[C@@H]1C2CC[C@]2(C)C(=O)NC(=O)CC12 (stereo not given in full)
inactive: at 1.2 µM -14% | at 3.7 µM 27%
active: at 11.0 µM 78% | at 33.0 µM 94% | at 100.0 µM 97%

Reference: PubChem BioAssay (NCI)
